Data: PubChem BioAssay (EPA / NIEHS)
Active and inactive are the calls of the source. The calls were made as follows: active = hit-call score of the fitted dose curve at least 0.9, where 1 is the maximum; inactive = score below 0.9.

What was measured:
[1] = ATG_GRE_CIS: Attagene CIS-FACTORIAL HepG2 Assay for human Glucocorticoid Response Elements (GRE) (AID 2282947); conditions: HepG2 GRE cis-reporter, Attagene multiplex mRNA; actives raise or lower the signal
Method in brief: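 Transiently transfected HepG2 cells carrying GRE cis-reporter units (endogenous TF activity) dosed 24 h; reporter mRNA quantified by RT-PCR, 6-FAM labelling, HpaI digestion and capillary electrophoresis. Bidirectional fit versus DMSO baseline.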

[2] = ATG_ISRE_CIS: Attagene CIS-FACTORIAL HepG2 Assay for human Interferon Regulatory Factor 1 (IRF1) binding to an Interferon-Stimulated Response Element (ISRE) (AID 2282948); conditions: HepG2 ISRE cis-reporter (Attagene), mRNA transcription readout; actives raise or lower the signal
Method in brief: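 Transiently transfected HepG2 cells carrying cis-element reporter units, dosed 24 hours. Reporter mRNA quantified by RT-PCR, fluorescent primer extension, HpaI digestion and capillary electrophoresis. Bidirectional fitting relative to DMSO.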

[3] = ATG_M_32_CIS: Attagene CIS-FACTORIAL HepG2 Assay for M32 Transcription Factor (Internal Marker) (AID 2282949); conditions: HepG2 Attagene cis-factorial M32 reporter, mRNA; actives raise or lower the signal;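 also: background control marker of the multiplexed CIS panel rather than a real target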
Method in brief: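 HepG2 cells transiently transfected with multiplexed cis-regulated reporter units, dosed 24 h. Reporter mRNA quantified by RT-PCR, 6-FAM labelling, HpaI digestion and capillary electrophoresis; bidirectional fit vs DMSO.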

[4] = ATG_M_06_CIS: Attagene CIS-FACTORIAL HepG2 Assay for M06 Transcription Factor (Internal Marker) (AID 2282950); conditions: HepG2 Attagene CIS-FACTORIAL M06 internal marker reporter; actives raise or lower the signal
Method in brief: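 Terse: HepG2, transient MRTU transfection (FuGene 6), 24 h dosing; total RNA, oligo(dT) RT, PCR, FAM label, HpaI cut, capillary electrophoresis; bidirectional fit vs DMSO baseline; background-control endpoint.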

[5] = target: Hypoxia-inducible factor 1-alpha (Homo sapiens) (UniProt Q16665); experiment: ATG_HIF1a_CIS: Attagene CIS-FACTORIAL HepG2 Assay for human Hypoxia Inducible Factor 1 (HIF1A) (AID 2282951); conditions: HepG2 Attagene cis-factorial HIF1a reporter transcription; actives raise or lower the signal
Hypoxia-inducible factor 1-alpha (Homo sapiens), sequence (Q16665 whole entry, looked up): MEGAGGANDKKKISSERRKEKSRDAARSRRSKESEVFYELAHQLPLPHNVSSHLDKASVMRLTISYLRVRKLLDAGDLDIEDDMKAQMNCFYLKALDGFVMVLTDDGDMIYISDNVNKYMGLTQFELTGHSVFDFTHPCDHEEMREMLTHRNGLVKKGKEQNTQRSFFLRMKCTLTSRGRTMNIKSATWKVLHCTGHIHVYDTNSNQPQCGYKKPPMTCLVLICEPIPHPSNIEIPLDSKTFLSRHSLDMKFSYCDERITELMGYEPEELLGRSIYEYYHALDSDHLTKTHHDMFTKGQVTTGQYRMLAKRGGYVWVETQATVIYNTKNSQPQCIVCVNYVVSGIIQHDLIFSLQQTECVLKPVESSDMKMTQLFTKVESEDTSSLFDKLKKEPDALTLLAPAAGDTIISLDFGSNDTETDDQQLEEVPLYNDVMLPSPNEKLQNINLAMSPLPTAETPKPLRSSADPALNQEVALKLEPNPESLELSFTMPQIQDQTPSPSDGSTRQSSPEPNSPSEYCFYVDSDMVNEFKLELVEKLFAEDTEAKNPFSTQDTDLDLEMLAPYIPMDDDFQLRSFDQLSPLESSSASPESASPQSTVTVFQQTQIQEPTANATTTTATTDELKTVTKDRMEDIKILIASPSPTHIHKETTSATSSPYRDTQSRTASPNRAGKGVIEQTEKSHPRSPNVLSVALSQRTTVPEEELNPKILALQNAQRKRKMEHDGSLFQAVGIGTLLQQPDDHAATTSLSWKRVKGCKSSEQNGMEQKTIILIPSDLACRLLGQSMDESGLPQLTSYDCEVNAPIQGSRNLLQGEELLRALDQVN
Method in brief: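 Activity is fitted in both directions relative to DMSO. Reporter transcripts are read by RT-PCR, fluorescent primer extension and capillary electrophoresis after 24 h chemical treatment. The cells are HepG2 carrying transiently transfected cis-element-driven reporter units responding to endogenous factors.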

[6] = target: Heat shock factor protein 1 (Homo sapiens) (UniProt Q00613); experiment: ATG_HSE_CIS: Attagene CIS-FACTORIAL HepG2 Assay for human Heat Shock Transcription Factor 1 (HSE) (AID 2282953); conditions: HepG2 HSE cis-reporter, Attagene RNA transcription; actives raise or lower the signal
Heat shock factor protein 1 (Homo sapiens), sequence (Q00613 whole entry, looked up, the tested form may be a part): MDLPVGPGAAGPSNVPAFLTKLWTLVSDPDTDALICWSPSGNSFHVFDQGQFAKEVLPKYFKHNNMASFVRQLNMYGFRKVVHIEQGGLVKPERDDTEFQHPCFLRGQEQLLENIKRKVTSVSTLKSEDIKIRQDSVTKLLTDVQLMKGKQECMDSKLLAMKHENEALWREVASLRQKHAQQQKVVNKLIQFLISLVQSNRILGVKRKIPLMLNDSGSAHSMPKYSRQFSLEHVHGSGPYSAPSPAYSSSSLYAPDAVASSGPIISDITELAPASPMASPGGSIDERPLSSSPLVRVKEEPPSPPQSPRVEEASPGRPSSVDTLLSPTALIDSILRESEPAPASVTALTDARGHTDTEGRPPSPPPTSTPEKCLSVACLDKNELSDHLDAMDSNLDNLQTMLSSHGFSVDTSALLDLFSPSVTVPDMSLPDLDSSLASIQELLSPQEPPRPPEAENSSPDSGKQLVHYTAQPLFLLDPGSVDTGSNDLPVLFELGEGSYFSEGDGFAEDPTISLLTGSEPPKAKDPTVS
Method in brief: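 Read-out: fluorescence of reporter-specific RT-PCR fragments separated by capillary electrophoresis. HepG2 carrying transfected cis-element reporter units; 24 h dosing; activity fitted in both directions relative to DMSO baseline.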

[7] = ATG_PBREM_CIS: Attagene CIS-FACTORIAL HepG2 Assay for human Phenobarbital-responsive Enhancer Module (PBREM) (AID 2282955); conditions: HepG2 PBREM cis-reporter, Attagene multiplexed transcription; actives raise or lower the signal
Method in brief: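 Endogenous transcription factor activity was read from reporter transcripts in transiently transfected human HepG2 liver cells after 24 h dosing. RT-PCR products were fluorescently labelled, HpaI-cut and sized by capillary electrophoresis; activity fitted bidirectionally against DMSO baseline.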

[8] = target: Paired box protein Pax-6 (Homo sapiens) (UniProt P26367); experiment: ATG_Pax6_CIS: Attagene CIS-FACTORIAL HepG2 Assay for human Paired Box 6 (PAX6) (AID 2282956); conditions: HepG2 CIS-FACTORIAL PAX6 reporter transcription, RNA readout; actives raise or lower the signal
Paired box protein Pax-6 (Homo sapiens), sequence (P26367 whole entry, looked up): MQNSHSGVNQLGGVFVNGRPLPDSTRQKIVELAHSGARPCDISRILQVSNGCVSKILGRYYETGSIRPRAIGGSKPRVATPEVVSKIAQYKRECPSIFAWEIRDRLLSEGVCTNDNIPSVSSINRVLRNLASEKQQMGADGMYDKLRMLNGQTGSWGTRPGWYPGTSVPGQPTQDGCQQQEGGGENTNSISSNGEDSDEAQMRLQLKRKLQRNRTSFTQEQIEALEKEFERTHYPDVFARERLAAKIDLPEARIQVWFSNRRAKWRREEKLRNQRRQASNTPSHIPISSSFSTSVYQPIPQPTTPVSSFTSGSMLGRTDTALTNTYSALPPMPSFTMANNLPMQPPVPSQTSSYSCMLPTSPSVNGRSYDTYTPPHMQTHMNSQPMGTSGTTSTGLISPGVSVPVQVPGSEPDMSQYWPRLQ
Method in brief: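 HepG2 cells transiently transfected with cis-promoter-driven multiplexed reporter units sensing endogenous transcription factor activity; 24 h chemical exposure. Reporter mRNA quantified by RT-PCR, 6-FAM labelling, HpaI digestion and capillary electrophoresis; bidirectional fit versus DMSO baseline.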

[9] = ATG_PXRE_CIS: Attagene CIS-FACTORIAL HepG2 Assay for human Pregnane X Receptor Element (PXRE) (AID 2282957); conditions: HepG2 Attagene CIS-FACTORIAL PXRE reporter, mRNA; actives raise or lower the signal
Method in brief: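 Transiently transfected HepG2 cells were dosed and incubated for 24 h. RNA was then isolated, DNase-treated, reverse-transcribed and reporter sequences amplified. Labeled, HpaI-digested fragments were quantified by capillary electrophoresis against DMSO.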

[10] = ATG_PPRE_CIS: Attagene CIS-FACTORIAL HepG2 Assay for human Peroxisome Proliferator-activated Response Element (PPRE) (AID 2282958); conditions: HepG2 PPRE cis-element reporter, Attagene transcription factor profiling; actives raise or lower the signal
Method in brief: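 Endogenous PPRE-driven transcription is measured in HepG2 cells carrying transfected multi-reporter constructs. Reporter transcripts are quantified by RT-PCR, HpaI digestion and capillary electrophoresis 24 h after dosing. DMSO baseline, bidirectional fit.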

[11] = ATG_RORE_CIS: Attagene CIS-FACTORIAL HepG2 Assay for human RAR-related Orphan Receptor Element (RORE) (AID 2282959); conditions: HepG2 Attagene cis-factorial RORE reporter, mRNA; actives raise or lower the signal
Method in brief: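 RORE reporter transcripts reflecting endogenous factor activity were read after 24 h compound exposure of transfected HepG2 cells, using reverse transcription, PCR, fluorescent labelling and capillary electrophoresis sizing. Gain or loss fitted against DMSO.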

[12] = ATG_Sox_CIS: Attagene CIS-FACTORIAL HepG2 Assay for human SRY-box transcription factor (SOX) (AID 2282960); conditions: HepG2 Attagene cis-factorial SOX reporter, mRNA; actives raise or lower the signal
Method in brief: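 Reporter transcripts, measured by RT-PCR and capillary electrophoresis of labelled fragments, report endogenous SOX transcription factor activity. Transiently transfected human HepG2 cells receive chemical for 24 h; changes in either direction are fitted relative to DMSO.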

[13] = target: Transcription factor Sp1 (Homo sapiens) (UniProt P08047); experiment: ATG_Sp1_CIS: Attagene CIS-FACTORIAL HepG2 Assay for human Specificity Protein 1 (Sp1) (AID 2282961); conditions: HepG2 Sp1 cis-reporter transcription, actives raise or lower the signal
Transcription factor Sp1 (Homo sapiens), sequence (P08047 whole entry, looked up): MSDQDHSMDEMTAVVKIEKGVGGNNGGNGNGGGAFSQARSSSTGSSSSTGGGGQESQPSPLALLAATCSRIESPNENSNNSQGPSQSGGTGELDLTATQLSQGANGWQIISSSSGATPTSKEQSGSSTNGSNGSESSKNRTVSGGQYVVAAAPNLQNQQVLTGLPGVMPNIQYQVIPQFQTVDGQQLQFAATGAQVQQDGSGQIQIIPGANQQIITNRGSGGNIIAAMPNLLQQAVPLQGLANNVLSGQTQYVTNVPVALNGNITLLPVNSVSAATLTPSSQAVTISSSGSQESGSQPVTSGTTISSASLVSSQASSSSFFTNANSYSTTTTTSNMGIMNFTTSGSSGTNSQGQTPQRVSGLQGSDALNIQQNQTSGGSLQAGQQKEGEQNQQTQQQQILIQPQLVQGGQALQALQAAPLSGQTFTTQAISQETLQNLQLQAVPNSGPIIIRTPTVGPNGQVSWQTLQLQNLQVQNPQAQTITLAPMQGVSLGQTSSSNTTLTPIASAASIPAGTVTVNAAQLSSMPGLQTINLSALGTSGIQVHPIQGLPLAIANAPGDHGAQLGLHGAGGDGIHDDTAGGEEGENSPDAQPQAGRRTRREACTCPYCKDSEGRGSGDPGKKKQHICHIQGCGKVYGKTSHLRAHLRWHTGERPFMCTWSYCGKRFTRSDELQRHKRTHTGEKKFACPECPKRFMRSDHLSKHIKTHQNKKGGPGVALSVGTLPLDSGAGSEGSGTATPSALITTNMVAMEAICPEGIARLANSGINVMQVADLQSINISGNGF
Method in brief: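 Read-out is reporter transcript level, measured by RT-PCR and fluorescent capillary electrophoresis after 24 h chemical treatment. System: transiently transfected HepG2 cells reporting endogenous transcription factor activity; gain or loss fitted against DMSO baseline.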

[14] = ATG_SREBP_CIS: Attagene CIS-FACTORIAL HepG2 Assay for human Sterol Regulatory Element Binding (SREBP) (AID 2282962); conditions: HepG2 Attagene cis-factorial SREBP reporter, mRNA; actives raise or lower the signal
Method in brief: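 HepG2 cells transiently transfected with multiplexed cis-promoter reporter units sensing endogenous transcription factors; reporter mRNA measured 24 h after dosing by RT-PCR, 6-FAM labeling, HpaI digestion and capillary electrophoresis. Bidirectional fit versus DMSO.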

[15] = target: Signal transducer and activator of transcription 3 (Homo sapiens) (UniProt P40763); experiment: ATG_STAT3_CIS: Attagene CIS-FACTORIAL HepG2 Assay for human Signal Transducer and Activator of Transcription 3 (STAT3) (AID 2282963); conditions: HepG2, Attagene cis-factorial STAT3 reporter transcription; actives raise or lower the signal
Signal transducer and activator of transcription 3 (Homo sapiens), sequence (P40763 whole entry, looked up): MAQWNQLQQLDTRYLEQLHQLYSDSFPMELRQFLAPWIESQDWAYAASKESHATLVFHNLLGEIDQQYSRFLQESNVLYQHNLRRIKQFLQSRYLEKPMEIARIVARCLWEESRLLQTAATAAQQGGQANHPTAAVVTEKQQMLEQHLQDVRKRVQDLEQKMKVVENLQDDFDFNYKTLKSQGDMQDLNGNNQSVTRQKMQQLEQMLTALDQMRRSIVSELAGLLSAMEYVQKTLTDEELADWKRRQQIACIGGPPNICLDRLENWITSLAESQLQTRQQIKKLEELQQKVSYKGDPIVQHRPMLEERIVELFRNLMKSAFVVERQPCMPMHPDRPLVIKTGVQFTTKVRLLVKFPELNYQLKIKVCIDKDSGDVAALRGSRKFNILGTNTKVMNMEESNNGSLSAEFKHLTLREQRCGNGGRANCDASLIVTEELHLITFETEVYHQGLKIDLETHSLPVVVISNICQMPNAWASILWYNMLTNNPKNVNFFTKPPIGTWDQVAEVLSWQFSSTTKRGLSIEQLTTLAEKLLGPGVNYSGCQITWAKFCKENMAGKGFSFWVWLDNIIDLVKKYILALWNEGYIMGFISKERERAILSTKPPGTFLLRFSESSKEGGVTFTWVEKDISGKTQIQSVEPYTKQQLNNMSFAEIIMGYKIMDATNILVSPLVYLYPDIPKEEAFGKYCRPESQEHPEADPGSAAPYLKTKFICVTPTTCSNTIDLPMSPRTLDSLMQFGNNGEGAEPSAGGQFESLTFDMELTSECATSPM
Method in brief: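 HepG2 cells transiently transfected with multiple cis-element-driven reporter units report endogenous transcription factor activity. After 24 h compound exposure, reporter mRNA is measured by RT-PCR, 6-FAM labelling, HpaI digestion and capillary electrophoresis. Fitted bidirectionally versus DMSO.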

[16] = ATG_TA_CIS: Attagene CIS-FACTORIAL HepG2 Assay for human TA Basal Promoter (AID 2282964); conditions: HepG2 Attagene CIS-factorial TA basal promoter reporter; actives raise or lower the signal
Method in brief: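 Transfected HepG2, 24 h compound exposure; RNA → RT-PCR → FAM primer extension → HpaI cut → CE fluorescence. Gain/loss-of-signal fitted against DMSO negative control. Background-control readout.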

[17] = ATG_TCF_b_cat_CIS: Attagene CIS-FACTORIAL HepG2 Assay for human T-Cell-Factor with beta-catenin (TCF/b-cat) (AID 2282965); conditions: HepG2 TCF/beta-catenin cis-reporter transcription, actives raise or lower the signal
Method in brief: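 HepG2, transient MRTU transfection, cis-element-driven reporters (endogenous TFs). 24 h compound exposure. Readout: reporter mRNA by RT-PCR + 6-FAM primer extension, HpaI digest, capillary electrophoresis. Gain/loss fit vs DMSO baseline.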

[18] = target: Hepatocyte nuclear factor 6 (Homo sapiens) (UniProt Q9UBC0); experiment: ATG_HNF6_CIS: Attagene CIS-FACTORIAL HepG2 Assay for human Hepatocyte Nuclear Factor 6 (HNF6) (AID 2282952); conditions: HepG2 Attagene cis-factorial HNF6 reporter transcription; actives raise or lower the signal
Hepatocyte nuclear factor 6 (Homo sapiens), sequence (Q9UBC0 whole entry, looked up, the tested form may be a part): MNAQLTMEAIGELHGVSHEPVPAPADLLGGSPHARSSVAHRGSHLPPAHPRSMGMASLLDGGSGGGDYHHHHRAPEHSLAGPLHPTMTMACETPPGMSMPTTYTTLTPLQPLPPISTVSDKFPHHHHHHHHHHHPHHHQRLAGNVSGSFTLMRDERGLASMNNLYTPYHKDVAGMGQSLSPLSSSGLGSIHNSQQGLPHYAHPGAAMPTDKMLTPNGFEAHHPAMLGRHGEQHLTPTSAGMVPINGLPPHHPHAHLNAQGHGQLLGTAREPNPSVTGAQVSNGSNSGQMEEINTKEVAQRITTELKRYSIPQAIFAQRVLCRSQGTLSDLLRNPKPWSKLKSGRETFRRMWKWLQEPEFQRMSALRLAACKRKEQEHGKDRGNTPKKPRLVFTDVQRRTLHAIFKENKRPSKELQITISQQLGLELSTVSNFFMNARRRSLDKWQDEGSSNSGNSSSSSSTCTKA
Method in brief: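 Reporter mRNA induction or loss in HepG2 after 24 h exposure; transient cis-MRTU transfection; fragments quantified by capillary electrophoresis; bidirectional analysis, DMSO as negative control.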

[19] = ATG_MRE_CIS: Attagene CIS-FACTORIAL HepG2 Assay for human Metal Responsive Element (MRE) (AID 2282954); conditions: HepG2 MRE cis-reporter transcription, Attagene multiplex; actives raise or lower the signal
Method in brief: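 HepG2 cells transiently transfected with cis-element-driven reporter units; mRNA measured 24 h after dosing. Reporter transcripts quantified by RT-PCR, FAM labelling, HpaI digestion and capillary electrophoresis; bidirectional fit versus DMSO.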

Measured: AC50

O=C(C=Cc1ccccc1)OCc1ccccc1
inactive: [1] | [2] | [3] | [4] | [5] | [6] | [7] | [8] | [10] | [11] | [12] | [13] | [14] | [15] | [16] | [17]
active: [9] 13.2 µM

Cc1ccc2c(c1)C(=O)c1ccccc1C2=O
inactive: [1] | [2] | [3] | [4] | [5] | [6] | [7] | [8] | [10] | [11] | [12] | [13] | [14] | [15] | [16]
active: [9] 6.22 µM

O=C(c1ccccc1)C1CCC1
inactive: [1] | [2] | [4] | [5] | [18] | [6] | [19] | [7] | [8] | [9] | [10] | [11] | [12] | [13] | [14] | [15] | [16] | [17]

[Cl][Bi]([Cl])([c]1ccccc1)([c]1ccccc1)[c]1ccccc1
active: [2] 2.74 µM | [19] 6.46 µM | [8] 5.48 µM | [12] 5.6 µM
inactive: [1] | [3] | [4] | [5] | [18] | [7] | [9] | [10] | [11] | [14] | [15] | [16]

CC=CC(=O)N(CC)c1ccccc1C
inactive: [1] | [2] | [3] | [4] | [18] | [19] | [7] | [8] | [11] | [12] | [13] | [14] | [15] | [16] | [17]
active: [9] 11.1 µM

CCCCC(CC)COCC1CO1 (stereo unspecified)
inactive: [1] | [2] | [3] | [4] | [5] | [6] | [7] | [8] | [9] | [11] | [13] | [14] | [15] | [16] | [17]

O=C(O)CCCC[C@@H]1SC[C@@H]2NC(=O)N[C@@H]21
inactive: [1] | [2] | [3] | [4] | [18] | [6] | [19] | [7] | [8] | [9] | [10] | [11] | [12] | [13] | [14] | [15] | [16] | [17]
